FAS TE block: FAS thioesterase domain inhibitors, primary screen, biochemical, fluorescence intensity, uHTS. 0.67% of 360,000 active. AID 602261, 2012. inhibition, % at 15 µM. Fatty acid synthase (Homo sapiens), P49327. recombinant FAS-TE, OMFH fluorogenic substrate, fluorescence endpoint;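 active = compounds whose normalised, plate-corrected inhibition of enzyme fluorescence in the single-dose primary screen is 50% or more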;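 note: 0% = DMSO with enzyme and 100% = substrate without enzyme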
Mot1-301 SUMO: yeast Mot1-301 growth rescue at high temperature, primary screen, SUMOylation pathway inhibitor project, S. cerevisiae, ATP luminescence, 38.5C; growth rescue, % at 18.8 µM; S. cerevisiae Mot1-301 growth rescue; percent above DMSO median, 100 means doubled; 1% of 320,000 active;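 active = every valid replicate shows activation above 250% relative to neutral control wells; inactive = the rest, any valid replicate at or below 250%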;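 note: OY570 slx delta 5 strain wells were the positive control but not used for scaling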
aDG glyco up: activators of alpha-DG glycosylation, primary screen, uHTS, Pro5-aDG cells, AlphaScreen; alpha-DG glycosylation AlphaScreen (IIH6); 0% Pro5, 100% B10-LARGE cell signal; activation, % at 10 µM; 0.22% of 360,000 active;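 active = activation of at least 8% versus controls, or a plate z-score of at least 8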;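 note: Pro5 are CHO cells carrying HIG-tagged alpha-DG that lacks glycosylation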
MPTP inh: mitochondrial permeability transition pore inhibitors, primary screen, biochemical, isolated mouse mitochondria, absorbance; Ca2+ swelling absorbance, 30 min; inhibition, % at 10 µM; 1.4% of 360,000 active; AID 602449, 2012;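 active = inhibition of 50% or more, scaled per plate between neutral and stimulator controls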;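 note: 0% = DMSO wells given calcium and 100% = 1 mM EGTA wells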
Cardio protect: cardioprotection against H2O2-induced cell death, primary screen, uHTS, H9c2 cells, ATPLite luminescence; H9c2 cardiomyocytes, H2O2 injury protection, 2 h; protection from H2O2 cell death, % at 20 µM; 0.63% of 360,000 active; AID 588492, 2011;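 active = compounds giving at least 50% protection of heart cells from peroxide-induced death in the single-dose screen, raw or plate-pattern-corrected value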;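 note: 0% = DMSO wells with peroxide and 100% = DMSO wells without peroxide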
CR mimetic SO: reduction of superoxide in aged yeast, primary screen, HTS; 0.18% of 330,000 active; superoxide response (% of plate mean), % at 10 µM; S. cerevisiae aged cells, superoxide DHE fluorescence; active compounds read low;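 active = superoxide response under a set limit, about three screen SD below normal, cut at about 65% in these data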;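 note: yeast aged for seven days with compound at 30 °C before DHE staining; 100% = average MFI of all compound-treated wells on the plate with controls excluded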
FAS-TE inh conf: FAS thioesterase domain inhibitors, confirmation, biochemical, fluorescence intensity, single concentration; shares compounds with FAS TE block; recombinant FAS-TE, OMFH fluorogenic substrate; inhibition, % at 15 µM; 45% of 2,300 active;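 active = compounds inhibiting the enzyme by at least 50% at 15 µM in any one of the replicates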;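 note: 0% = enzyme with DMSO only and 100% = wells lacking enzyme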
Rh123 counter: fluorescence retest of MPTP screen hits in isolated mitochondria, single concentration | shares compounds with MPTP inh | membrane potential, Rhodamine 123 fluorescence | inhibition, % at 10 µM | 78% of 5,000 active | AID 624504, 2012; in the data active = inhibition above about 22%;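 note: 0% = DMSO vehicle and 100% = positive control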
An asterisk follows results filed as active; x = no result given. This is a sample that favours compounds with a hit; in the whole collection about 3.8% have one here.

SMILES	FAS TE block	Mot1-301 SUMO	aDG glyco up	MPTP inh	Cardio protect	CR mimetic SO	FAS-TE inh conf	others
CC(C)Cc1cc(C(=O)N2N=C(C(F)F)CC2(O)C(F)F)c2ccccc2n1 (stereo not given)	5	337	0	35	-1	77	x
CCCCCC(=O)NC(NC(=S)N1CCOCC1)C(Cl)(Cl)Cl (stereo not given)	-2	3	0	3	-18	100	x
Cc1cc(S(=O)(=O)N2CCCC2)ccc1OCC(=O)Nc1ccc(C(N)=O)cc1	-4	-5	0	-1	-1	111	x
Nc1nc(Nc2ccccc2)nc(NC2CCCCC2)c1[N+](=O)[O-]	27	-1	0	2	-16	104	x
CC1(C(=O)OCC(=O)Nc2nnc(-c3ccccc3)o2)CC1(Cl)Cl (stereo not given)	-5	-13	0	0	18	114	x
COc1ccc(-c2nn(-c3ccccc3)cc2/C=N/NC(=O)c2cccc(S(=O)(=O)Nc3ccccc3Cl)c2)cc1	59*	-19	0	5	4	97	16
O=C(NCCOc1ccccc1)c1cc(C(=O)NCCOc2ccccc2)cc([N+](=O)[O-])c1	75*	-3	2	56*	16	111	77*	Rh123 counter=93*
Cc1ccc2nc(SCC(=O)Nc3ccc(F)c([N+](=O)[O-])c3)[nH]c2c1	62*	-13	4	88*	0	123	68*	Rh123 counter=76*
CC1CCCC(C)N1C(=O)COC(=O)c1cc([N+](=O)[O-])ccc1N1CCOCC1 (stereo not given)	63*	2	0	-1	7	93	74*
COc1ccc(-n2ncc3c2CC(C)(C)CC3NC(=O)c2ocnc2C)cc1 (stereo not given)	-2	-9	0	0	3	104	x
CCc1ccc(S(=O)(=O)c2nnn3c2nc(NCCNC(C)=O)c2ccccc23)cc1	77*	-7	0	65*	10	101	79*	Rh123 counter=43*
C=CCNc1cc(=O)n(Cc2ccccc2)c(=O)[nH]1	-3	-5	0	1	-1	95	x
O=[N+]([O-])c1ccc(N2CCN(S(=O)(=O)c3ccc(Cl)c(Cl)c3)CC2)cc1NCCN1CCOCC1	71*	-9	0	0	1	111	10
Cc1ccc(C(=O)NCCSCc2ccc(Cl)cc2Cl)cc1[N+](=O)[O-]	51*	111	0	68*	-5	96	27	Rh123 counter=78*
CCCCN(C=O)c1c(CC)nc2c(OCc3ccc(Cl)cc3Cl)cccn12	55*	x	1	1	-7	x	61*
Cc1ccc([N+](=O)[O-])cc1NC(=O)C(Sc1ccccc1)c1ccccc1 (stereo not given)	82*	-12	0	94*	-4	111	85*	Rh123 counter=79*
O=C(O)CCCNc1c(C(=O)Nc2ccc(Cl)cc2)cc([N+](=O)[O-])cc1[N+](=O)[O-]	74*	-11	0	88*	-5	142	81*	Rh123 counter=94*
O=C1/C(=C/c2ccccn2)SC(=S)N1c1ccc(O)cc1	-2	-5	0	2	4	101	x
O=C(Nc1cc(Cl)cc(Cl)c1)C(c1ccccc1)N1CCCCC1 (stereo not given)	38	4	0	83*	-13	99	x	Rh123 counter=98*
Cc1cc(C(=O)CCC(=O)NCc2ccccc2F)c(C)s1	2	-14	0	0	3	93	x
